# From PubChem BioAssay
# For part of these data: Measured potencies and affinities stand elsewhere. Calls of active or inactive are those of the source.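 Rule for the calls, unless noted: active = primary screen active and over 50% activation in each of two duplicate runs; inactive = the rest.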
# What was measured:
# [1] = tested on: TRPC4 beta (transient receptor potential cation channel C4), mouse; test: activators of mouse TRPC4 channel, confirmation, cell-based, Fluo4 calcium, HEK293 TRPC4beta/mu-opioid, duplicates, 10 µM (AID 2426;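 active = fluorescence ratio normalized to control raised more than 50% in primary screen plus both repeat runs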); details: Fluo4 calcium fluorescence, at 10 µM; active compounds read high
# [2] = tested on: transient receptor potential cation channel C4 beta (TRPC4), mouse; test: activators of mouse TRPC4 channel, confirmation, cell-based, second round, Fluo4, HEK293 TRPC4beta/mu-opioid, 1 µM (AID 2461); details: Fluo4 calcium fluorescence, at 1 µM; active compounds read high
# [3] = tested on: TRPC4 (transient receptor potential cation channel C4 beta), mouse; test: positive allosteric modulators of mouse TRPC4, confirmation, cell-based, second round, Fluo-4, HEK293 TRPC4beta/mu-opioid, 1 µM (AID 2554;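 active = primary screen hit whose fluorescence ratio, in both repeats, exceeds the weak agonist control mean by 3 SD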); details: DAMGO EC20, Fluo-4 calcium flux, at 1 µM; active compounds read high
# [4] = tested on: TRPC4 beta (transient receptor potential cation channel C4), mouse; test: positive allosteric modulators of mouse TRPC4, confirmation, cell-based, Fluo-4, HEK293 TRPC4beta/mu-opioid (AID 2555;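 active = primary screen hit whose calcium fluorescence ratio, in both repeats, exceeds the weak agonist control mean by 3 SD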); details: DAMGO EC20, Fluo-4 calcium flux, at 10 µM; active compounds read high
# [5] = target: Short transient receptor potential channel 4 (Mus musculus) (UniProt Q9QUQ5); test: inhibitors of mouse TRPC4 channel, confirmation, cell-based, Fluo4, HEK293 TRPC4beta/mu-opioid (AID 2636;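 active = calcium signal cut by more than 3 SD below the full-agonist control yet still positive, in both repeats and the earlier primary screen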); details: DAMGO, Fluo4 calcium flux, at 10 µM; active compounds read high
# Chain of Short transient receptor potential channel 4 (Mus musculus) (Q9QUQ5 whole entry, looked up): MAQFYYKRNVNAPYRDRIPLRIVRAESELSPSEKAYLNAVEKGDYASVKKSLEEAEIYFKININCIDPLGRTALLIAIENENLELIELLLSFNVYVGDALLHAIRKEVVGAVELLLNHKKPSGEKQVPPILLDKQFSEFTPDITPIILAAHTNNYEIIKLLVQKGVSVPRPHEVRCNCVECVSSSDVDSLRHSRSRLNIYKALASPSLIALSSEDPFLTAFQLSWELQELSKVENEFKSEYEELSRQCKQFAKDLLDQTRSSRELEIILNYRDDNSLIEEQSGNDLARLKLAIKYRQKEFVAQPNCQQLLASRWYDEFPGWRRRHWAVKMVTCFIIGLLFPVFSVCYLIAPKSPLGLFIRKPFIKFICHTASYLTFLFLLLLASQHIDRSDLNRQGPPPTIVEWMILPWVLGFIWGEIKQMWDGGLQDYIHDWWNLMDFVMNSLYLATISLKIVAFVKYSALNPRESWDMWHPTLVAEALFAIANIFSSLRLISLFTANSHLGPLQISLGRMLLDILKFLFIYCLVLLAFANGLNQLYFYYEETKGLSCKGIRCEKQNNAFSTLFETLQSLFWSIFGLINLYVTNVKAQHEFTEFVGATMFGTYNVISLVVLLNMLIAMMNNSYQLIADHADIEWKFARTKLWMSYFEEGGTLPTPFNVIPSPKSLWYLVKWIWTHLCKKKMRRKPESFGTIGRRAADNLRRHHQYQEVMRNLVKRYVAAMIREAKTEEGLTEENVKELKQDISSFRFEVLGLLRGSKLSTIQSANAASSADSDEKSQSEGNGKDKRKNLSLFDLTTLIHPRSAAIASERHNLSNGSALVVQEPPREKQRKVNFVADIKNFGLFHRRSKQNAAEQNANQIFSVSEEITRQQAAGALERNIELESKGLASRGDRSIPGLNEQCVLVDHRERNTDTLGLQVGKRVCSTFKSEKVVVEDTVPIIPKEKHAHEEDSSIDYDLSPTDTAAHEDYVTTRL
# [6] = target: Short transient receptor potential channel 4 (Mus musculus) (UniProt Q9QUQ5); test: inhibitors of mouse TRPC4 channel, confirmation, cell-based, second round, Fluo4, HEK293 TRPC4beta/mu-opioid, 1 µM (AID 2637;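 active = calcium signal ratio cut to more than 3 SD under the fully stimulated control mean yet still positive, in both repeats and the primary screen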); details: Fluo4 calcium flux, DAMGO, at 1 µM; active compounds read high
# [7] = target: Short transient receptor potential channel 4 (Mus musculus) (UniProt Q9QUQ5); test: mouse TRPC4 channel activators, dose response, cell-based, HEK293 TRPC4/mu-opioid, Fluo-4 calcium (AID 434937;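 active = primary screen activator hit with a dose response curve and TRPC4 channel activation at any tested dose; inactive = no activation, no dose response, or not a primary hit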)
# [8] = target: Short transient receptor potential channel 4 (Mus musculus) (UniProt Q9QUQ5); test: TRPC4 positive allosteric modulators, dose response, cell-based, HEK293 TRPC4/mu-opioid, Fluo-4 calcium, EC20 DAMGO (AID 434941;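 active = earlier screen potentiator hit that boosts the TRPC4 ion channel at some dose, with a dose response; inactive = no potentiation, no dose response, or not a prior hit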;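 note: calcium entry triggered by an EC20 dose of DAMGO at the co-expressed mu-opioid receptor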)
# [9] = target: Short transient receptor potential channel 6 (Mus musculus) (UniProt Q61143); test: inhibition of mouse TRPC6 channel, confirmation, selectivity assay for TRPC4 inhibitor project, cell-based, HEK293, membrane potential dye, duplicate (AID 434948;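 active = active in primary screen and both duplicates, each dropping signal beyond three positive-control SD with fluorescence still positive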); details: HEK293 TRPC6, membrane potential dye fluorescence, at 10 µM, stimulated with maximal-effect acetylcholine; active compounds read high
# Chain of Short transient receptor potential channel 6 (Mus musculus) (Q61143 whole entry, looked up): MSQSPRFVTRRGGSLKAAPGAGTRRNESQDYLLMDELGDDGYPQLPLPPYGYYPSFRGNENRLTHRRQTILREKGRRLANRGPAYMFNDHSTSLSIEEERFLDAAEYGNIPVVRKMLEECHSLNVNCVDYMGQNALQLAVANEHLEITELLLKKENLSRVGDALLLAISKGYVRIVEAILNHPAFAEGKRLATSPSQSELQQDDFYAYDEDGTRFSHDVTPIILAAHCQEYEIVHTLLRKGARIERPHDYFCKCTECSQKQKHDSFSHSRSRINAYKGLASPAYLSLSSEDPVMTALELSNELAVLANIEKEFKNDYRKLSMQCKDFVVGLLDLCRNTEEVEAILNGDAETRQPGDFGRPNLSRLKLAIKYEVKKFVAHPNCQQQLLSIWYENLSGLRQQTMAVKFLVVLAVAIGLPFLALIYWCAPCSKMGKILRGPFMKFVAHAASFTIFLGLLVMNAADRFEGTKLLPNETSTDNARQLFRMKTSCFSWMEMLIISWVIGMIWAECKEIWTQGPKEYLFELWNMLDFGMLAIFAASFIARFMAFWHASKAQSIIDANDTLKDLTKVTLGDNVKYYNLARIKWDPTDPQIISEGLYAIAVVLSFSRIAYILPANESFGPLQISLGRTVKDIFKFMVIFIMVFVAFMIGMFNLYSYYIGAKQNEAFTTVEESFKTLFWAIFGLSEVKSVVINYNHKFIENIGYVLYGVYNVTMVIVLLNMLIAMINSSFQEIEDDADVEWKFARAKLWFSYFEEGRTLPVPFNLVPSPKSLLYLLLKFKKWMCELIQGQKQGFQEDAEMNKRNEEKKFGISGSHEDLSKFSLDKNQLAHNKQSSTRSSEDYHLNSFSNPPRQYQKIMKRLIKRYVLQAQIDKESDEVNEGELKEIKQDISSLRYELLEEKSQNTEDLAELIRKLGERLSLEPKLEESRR
# [10] = target: Short transient receptor potential channel 6 (Mus musculus) (UniProt Q61143); test: activation of mouse TRPC6 channel, confirmation, selectivity assay for TRPC4 activator project, cell-based, HEK293, membrane potential dye, duplicate (AID 434950;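 active = membrane potential signal rise above negative control mean plus 3 SD in both duplicates, also active in the earlier TRPC4 screen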); details: HEK293 TRPC6, membrane potential fluorescence, at 10 µM; active compounds read high
# [11] = target: Short transient receptor potential channel 6 (Mus musculus) (UniProt Q61143); test: TRPC6 potentiation by TRPC4 potentiator hits, confirmation, selectivity assay for TRPC4 potentiator project, HEK293 cells, membrane potential dye, duplicate (AID 434952;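 active = compound raising the membrane signal above positive-control mean plus 3 SD in both repeats, and a primary screen hit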); details: HEK293 TRPC6, membrane potential dye fluorescence, at 10 µM, maximal acetylcholine added after compound; active compounds read high
# [12] = target: Short transient receptor potential channel 4 (Mus musculus) (UniProt Q9QUQ5); test: calcium flux activators in TRPC4/5HT1a cells, counter-screen for TRPC4 activator project, cell-based, second counter screen, HEK293 TRPC4/5HT1a, Fluo-4 (AID 434977;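 active = calcium signal rise above buffer-control mean plus 5 SD in both duplicates, and also a hit in the primary screen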); details: Fluo-4 calcium flux, at 10 µM; active compounds read high
# [13] = calcium flux inhibitors in TRPC4/5HT1a cells, confirmation, counter-screen for TRPC4 inhibitor project, cell-based, second counter screen, HEK293 TRPC4/5HT1a, Fluo-4 (AID 434978;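 active = primary screen active whose calcium signal fell more than 3 SD beyond the full-serotonin control mean in both duplicate plates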;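 for outcome: serotonin given first at submaximal then at maximal dose after compound preincubation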); details: Fluo-4 calcium flux, at 10 µM, serotonin added to trigger calcium flux; active compounds read high
# [14] = tested on: TRPC4 (mouse), co-expressed with 5HT1a in HEK293; test: calcium flux potentiators in TRPC4/5HT1a cells, confirmation, counter-screen for TRPC4 potentiator project, cell-based, second counter screen, HEK293 TRPC4/5HT1a, Fluo-4 (AID 434979;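 active = signal rise over 3 SD above mean of control wells given weak agonist, in both repeats and first screen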); details: Fluo-4 calcium flux, at 10 µM, serotonin added at its EC20 dose; active compounds read high
# [15] = calcium flux activation in mu-opioid HEK293 cells, confirmation, counter-screen for TRPC4 activator project, cell-based, HEK293 mu-opioid receptor line (AID 449723;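 active = hit in primary screen, with calcium signal over 5 SD above buffer well mean in both duplicates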;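 note: counter screen cells carry the mu-opioid receptor alone and lack TRPC4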); details: Fluo-4 calcium fluorescence, at 10 µM; active compounds read high
# [16] = calcium flux enhancement in mu-opioid HEK293 cells, confirmation, counter-screen for TRPC4 allosteric potentiator project, cell-based, HEK293 mu-opioid receptor line (AID 449724;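 active = calcium signal rise more than 3 SD above the low-dose agonist control mean, in both duplicate plates and the primary screen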); details: Fluo-4 calcium flux, at 10 µM, compound added before EC20 DAMGO stimulus; active compounds read high
# [17] = thallium flux activation in parental CHO cells, counter-screen for KCNQ1 potentiator project (AID 493006;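 active = duplicate-averaged activation above buffer control mean plus 5 SD of those controls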); details: parental CHO-K1 cells, FluxOR thallium flux, at 10 µM; active compounds read high
# [18] = target: Potassium voltage-gated channel subfamily KQT member 1 (Homo sapiens) (UniProt P51787); test: KCNQ1 potassium channel potentiators, confirmation, FluxOR thallium flux, CHO cells, duplicates (AID 493007;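 active = potentiation averaged over duplicate wells exceeding buffer-only control mean by more than 3 SD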;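 note: cells depolarized by a potassium plus thallium sulfate stimulus after compound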); details: KCNQ1 cell line, FluxOR thallium flux fluorescence, at 10 µM; active compounds read high, % of reference activator effect, buffer zero
# Chain of Potassium voltage-gated channel subfamily KQT member 1 (Homo sapiens) (P51787 whole entry, looked up): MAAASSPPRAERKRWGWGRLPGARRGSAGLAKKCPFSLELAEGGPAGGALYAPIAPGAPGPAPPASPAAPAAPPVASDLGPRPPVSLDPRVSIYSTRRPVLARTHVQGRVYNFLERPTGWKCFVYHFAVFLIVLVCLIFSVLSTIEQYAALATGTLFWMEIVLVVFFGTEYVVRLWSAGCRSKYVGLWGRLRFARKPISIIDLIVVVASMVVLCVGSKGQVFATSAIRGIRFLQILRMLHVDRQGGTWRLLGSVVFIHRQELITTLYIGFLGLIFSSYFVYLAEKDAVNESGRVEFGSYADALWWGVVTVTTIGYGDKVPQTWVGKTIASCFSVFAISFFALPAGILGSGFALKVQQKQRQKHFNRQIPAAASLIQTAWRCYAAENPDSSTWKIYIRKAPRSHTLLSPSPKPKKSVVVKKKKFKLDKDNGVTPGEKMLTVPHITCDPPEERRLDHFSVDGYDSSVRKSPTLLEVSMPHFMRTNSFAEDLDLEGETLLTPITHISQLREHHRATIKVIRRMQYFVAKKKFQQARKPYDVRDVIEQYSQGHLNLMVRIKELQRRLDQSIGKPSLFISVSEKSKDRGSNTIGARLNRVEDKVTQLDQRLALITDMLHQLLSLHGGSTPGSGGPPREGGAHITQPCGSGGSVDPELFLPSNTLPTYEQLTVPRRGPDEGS
# [19] = target: Potassium voltage-gated channel subfamily KQT member 2 (Rattus norvegicus) (UniProt O88943); test: rat KCNQ2 channel potentiation, selectivity assay for KCNQ1 potentiator project, KCNQ2-CHO-K1 cells (AID 493009;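 active = mean duplicate potentiation above the buffer control mean plus 5 SD of buffer wells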;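 note: assay conditions were tuned for KCNQ1 rather than KCNQ2 modulators; signal is max minus min fluorescence divided by baseline after thallium stimulus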); details: FluxOR thallium flux fluorescence, at 10 µM; active compounds read high, scaled: buffer 0, activator control 100
# Chain of Potassium voltage-gated channel subfamily KQT member 2 (Rattus norvegicus) (O88943 whole entry, looked up): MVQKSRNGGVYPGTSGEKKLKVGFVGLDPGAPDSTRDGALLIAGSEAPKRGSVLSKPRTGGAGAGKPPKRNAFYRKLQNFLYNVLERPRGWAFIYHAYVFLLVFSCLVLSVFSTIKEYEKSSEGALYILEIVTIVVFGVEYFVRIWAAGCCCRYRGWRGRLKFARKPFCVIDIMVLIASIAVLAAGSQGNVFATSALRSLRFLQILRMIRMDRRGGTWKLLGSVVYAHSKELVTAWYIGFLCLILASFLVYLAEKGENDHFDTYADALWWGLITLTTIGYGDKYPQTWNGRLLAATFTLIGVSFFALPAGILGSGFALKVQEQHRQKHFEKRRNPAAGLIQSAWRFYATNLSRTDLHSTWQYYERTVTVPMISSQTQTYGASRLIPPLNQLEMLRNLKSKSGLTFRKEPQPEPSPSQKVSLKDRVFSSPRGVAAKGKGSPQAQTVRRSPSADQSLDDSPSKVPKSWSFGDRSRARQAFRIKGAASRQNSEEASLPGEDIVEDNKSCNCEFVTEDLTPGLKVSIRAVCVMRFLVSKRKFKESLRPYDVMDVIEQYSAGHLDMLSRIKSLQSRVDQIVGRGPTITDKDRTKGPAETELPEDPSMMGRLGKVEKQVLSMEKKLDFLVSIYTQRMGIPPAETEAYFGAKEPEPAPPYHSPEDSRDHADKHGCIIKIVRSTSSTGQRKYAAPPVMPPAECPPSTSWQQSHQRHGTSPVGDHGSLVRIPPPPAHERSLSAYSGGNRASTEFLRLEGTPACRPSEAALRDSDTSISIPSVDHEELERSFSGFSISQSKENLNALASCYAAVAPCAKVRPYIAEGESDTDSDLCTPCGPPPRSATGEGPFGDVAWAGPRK
# [20] = target: Short transient receptor potential channel 4 (Mus musculus) (UniProt Q9QUQ5); test: mouse TRPC4 channel inhibitors, dose response, cell-based, HEK293 TRPC4/mu-opioid, Fluo-4 calcium (AID 434942;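 active = primary screen inhibitor hit that blocks the TRPC4 channel at some tested dose, yielding a dose curve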)
smiles,measurement,setting,value
COc1cc(CNC2CCCC2)cc(Cl)c1OCc1ccc(F)cc1,outcome,[1],inactive
same,outcome,[2],inactive
same,outcome,[3],inactive
same,outcome,[4],inactive
same,inhibition,[5],82% (active)
same,outcome,[6],inactive
same,outcome,[7],inactive
same,outcome,[8],inactive
same,outcome,[9],inactive
same,outcome,[10],inactive
same,outcome,[11],inactive
same,outcome,[12],inactive
same,inhibition,[13],37.5% (active)
same,outcome,[14],inactive
same,outcome,[15],inactive
same,outcome,[16],inactive
CSc1nsc(NC(=O)Cc2ccccc2)n1,outcome,[1],inactive
same,outcome,[2],inactive
same,outcome,[3],inactive
same,outcome,[4],inactive
same,inhibition,[5],93% (active)
same,outcome,[6],inactive
same,outcome,[7],inactive
same,outcome,[8],inactive
same,outcome,[9],inactive
same,outcome,[10],inactive
same,outcome,[11],inactive
same,outcome,[12],inactive
same,outcome,[13],inactive
same,outcome,[14],inactive
same,outcome,[15],inactive
same,outcome,[16],inactive
COc1ccc(C(c2nnnn2C2CCCC2)N2CCN(c3ccccc3)CC2)cc1 (centres undefined),outcome,[1],inactive
same,outcome,[2],inactive
same,outcome,[3],inactive
same,outcome,[4],inactive
same,inhibition,[5],52% (active)
same,outcome,[6],inactive
same,outcome,[7],inactive
same,outcome,[8],inactive
same,outcome,[9],inactive
same,outcome,[10],inactive
same,outcome,[11],inactive
same,outcome,[12],inactive
same,outcome,[13],inactive
same,outcome,[14],inactive
same,outcome,[15],inactive
same,outcome,[16],inactive
OCC(Cc1ccccc1)NCc1ccccc1C(F)(F)F (centres undefined),outcome,[1],inactive
same,outcome,[2],inactive
same,outcome,[3],inactive
same,outcome,[4],inactive
same,inhibition,[5],60% (active)
same,outcome,[6],inactive
same,outcome,[7],inactive
same,outcome,[8],inactive
same,outcome,[9],inactive
same,outcome,[10],inactive
same,outcome,[11],inactive
same,outcome,[12],inactive
same,outcome,[13],inactive
same,outcome,[14],inactive
same,outcome,[15],inactive
same,outcome,[16],inactive
CN(C)c1ccc(NC(=O)CN2C3CCCC2CC(NC(=O)c2ccccc2)C3)cc1 (centres undefined),outcome,[1],inactive
same,outcome,[2],inactive
same,outcome,[3],inactive
same,outcome,[4],inactive
same,inhibition,[5],71% (active)
same,outcome,[6],inactive
same,outcome,[7],inactive
same,outcome,[8],inactive
same,outcome,[9],inactive
same,outcome,[10],inactive
same,outcome,[11],inactive
same,outcome,[12],inactive
same,outcome,[13],inactive
same,outcome,[14],inactive
same,outcome,[15],inactive
same,outcome,[16],inactive
Cc1ccc(OCC(COCc2ccccc2)NC(C)C)cc1 (centres undefined),outcome,[1],inactive
same,outcome,[2],inactive
same,outcome,[3],inactive
same,outcome,[4],inactive
same,inhibition,[5],85% (active)
same,outcome,[6],inactive
same,outcome,[7],inactive
same,outcome,[8],inactive
same,inhibition,[9],5% (active)
same,outcome,[10],inactive
same,outcome,[11],inactive
same,outcome,[12],inactive
same,inhibition,[13],42.1% (active)
same,outcome,[14],inactive
same,outcome,[15],inactive
same,outcome,[16],inactive
CN(C)CC(CCC(CN(C)C)C(O)(c1ccccc1)c1ccccc1)C(O)(c1ccccc1)c1ccccc1 (centres undefined),outcome,[1],inactive
same,outcome,[2],inactive
same,outcome,[3],inactive
same,outcome,[4],inactive
same,outcome,[5],inactive
same,outcome,[6],inactive
same,outcome,[7],inactive
same,outcome,[8],inactive
same,outcome,[9],inactive
same,outcome,[10],inactive
same,outcome,[11],inactive
same,outcome,[12],inactive
same,outcome,[13],inactive
same,outcome,[14],inactive
same,outcome,[15],inactive
same,outcome,[16],inactive
same,outcome,[17],inactive
same,outcome,[18],inactive
same,outcome,[19],inactive
CN(C)CCOc1cc(Cl)cc(Cl)c1,outcome,[1],inactive
same,outcome,[2],inactive
same,outcome,[3],inactive
same,outcome,[4],inactive
same,outcome,[5],inactive
same,outcome,[6],inactive
same,outcome,[7],inactive
same,outcome,[20],inactive
same,outcome,[9],inactive
same,outcome,[10],inactive
same,outcome,[11],inactive
same,outcome,[12],inactive
same,outcome,[13],inactive
same,potentiation,[14],10.7% (active)
same,outcome,[15],inactive
same,outcome,[16],inactive
CC1=NN(c2ccccc2)C(=O)/C1=C/c1c(O)n(-c2ccc(F)c(Cl)c2)[nH]c1=O,outcome,[1],inactive
same,outcome,[2],inactive
same,outcome,[3],inactive
same,outcome,[4],inactive
same,inhibition,[5],97% (active)
same,outcome,[6],inactive
same,outcome,[7],inactive
same,outcome,[8],inactive
same,outcome,[9],inactive
same,outcome,[10],inactive
same,outcome,[11],inactive
same,outcome,[12],inactive
same,inhibition,[13],17.1% (active)
same,outcome,[14],inactive
same,outcome,[15],inactive
same,outcome,[16],inactive
same,outcome,[17],inactive
same,outcome,[18],inactive
same,outcome,[19],inactive
CCSC1=N/C(=C\c2ccc(OC)cc2)C(=O)N1,outcome,[1],inactive
same,outcome,[2],inactive
same,outcome,[3],inactive
same,outcome,[4],inactive
same,outcome,[5],inactive
same,outcome,[6],inactive
same,outcome,[7],inactive
same,outcome,[20],inactive
same,outcome,[9],inactive
same,outcome,[10],inactive
same,outcome,[11],inactive
same,outcome,[12],inactive
same,outcome,[13],inactive
same,outcome,[14],inactive
same,outcome,[15],inactive
same,outcome,[16],inactive
COc1ccc(N/C(C)=C2/C(=O)C(=O)N(CCO)C2c2ccc([N+](=O)[O-])cc2)cc1 (centres undefined),outcome,[1],inactive
same,outcome,[2],inactive
same,potentiation,[3],189% (active)
same,potentiation,[4],150% (active)
same,outcome,[5],inactive
same,outcome,[6],inactive
same,outcome,[7],inactive
same,outcome,[20],inactive
same,outcome,[9],inactive
same,outcome,[10],inactive
same,outcome,[11],inactive
same,outcome,[12],inactive
same,outcome,[13],inactive
same,potentiation,[14],129% (active)
same,outcome,[15],inactive
same,outcome,[16],inactive
O=C(Nc1cccc(Cl)c1)N1CCN(C/C=C/c2ccccc2)CC1,outcome,[1],inactive
same,outcome,[2],inactive
same,outcome,[3],inactive
same,outcome,[4],inactive
same,outcome,[5],inactive
same,outcome,[6],inactive
same,outcome,[7],inactive
same,outcome,[20],inactive
same,outcome,[9],inactive
same,outcome,[10],inactive
same,outcome,[11],inactive
same,outcome,[12],inactive
same,outcome,[13],inactive
same,potentiation,[14],19.8% (active)
same,outcome,[15],inactive
same,outcome,[16],inactive
Cc1cc(C)cc(N/C(N)=N/c2nc(C)cc(C)n2)c1,outcome,[1],inactive
same,outcome,[2],inactive
same,outcome,[3],inactive
same,outcome,[4],inactive
same,inhibition,[5],100% (active)
same,outcome,[6],inactive
same,outcome,[7],inactive
same,outcome,[8],inactive
same,outcome,[9],inactive
same,outcome,[10],inactive
same,outcome,[11],inactive
same,outcome,[12],inactive
same,inhibition,[13],30.2% (active)
same,outcome,[14],inactive
same,outcome,[15],inactive
same,outcome,[16],inactive
same,outcome,[17],inactive
same,outcome,[18],inactive
same,outcome,[19],inactive
O=C(c1cccc([N+](=O)[O-])c1)N1CCCC(C(=O)N2CCCCCC2)C1 (centres undefined),outcome,[1],inactive
same,outcome,[2],inactive
same,outcome,[3],inactive
same,outcome,[4],inactive
same,outcome,[5],inactive
same,outcome,[6],inactive
same,outcome,[7],inactive
same,outcome,[20],inactive
same,outcome,[9],inactive
same,outcome,[10],inactive
same,outcome,[11],inactive
same,outcome,[12],inactive
same,outcome,[13],inactive
same,outcome,[14],inactive
same,outcome,[15],inactive
same,outcome,[16],inactive
CCn1c(O)c(N=NC(=O)c2cccc(S(=O)(=O)N3CCCCC3)c2)c2ccccc21,outcome,[1],inactive
same,outcome,[2],inactive
same,outcome,[3],inactive
same,outcome,[4],inactive
same,outcome,[5],inactive
same,outcome,[6],inactive
same,outcome,[7],inactive
same,outcome,[20],inactive
same,outcome,[9],inactive
same,outcome,[10],inactive
same,outcome,[11],inactive
same,outcome,[12],inactive
same,outcome,[13],inactive
same,potentiation,[14],6.79% (active)
same,outcome,[15],inactive
same,outcome,[16],inactive
